BCR signal inh: qHTS Assay to Find Inhibitors of Chronic Active B-Cell Receptor Signaling | Potency, µM (highest dose often 46.1 µM), for the others: at the highest dose activity change, negative = inhibition, hits mostly inhibitors | ABC-DLBCL IkBa-CBG/CBR reporter, luminescence ratio, 4 h | actives 0.05% (n = 340,000); active means well fitted inhibition curve with a large enough effect in the signal ratio, with a control signal flat, not every such curve was filed as active; inconclusive means small, poorly fitted or top-dose-only effect, or effect the other way, or a change in a side signal; the % refers to the signal ratio;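 further: potency means the concentration at half of the fitted maximal effect; plate controls were basal doxycycline-induced cells for no effect and cells given 10 µM MG132 for full effect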
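TMD8 ABC-DLBCL cells carrying doxycycline-inducible green luciferase fused to IkappaBalpha plus unfused red luciferase were exposed to compounds (up to 46 uM) for 4 hrs at 37C. Activity came from the overlap-corrected green/red luminescence ratio.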
SW480 rerep: A quantitative high throughput screen for small molecules that induce DNA re-replication in SW480 colon adenocarcinoma cells. SW480 DNA re-replication, Hoechst DNA content imaging, 48 h. Potency, µM (titrated, usually from 46.1 µM), for inactives: top-dose re-replication activation, actives largely listed as activators. actives 1.8% (n = 340,000). AID 624297, 2012; further: potency means the concentration at half of the fitted maximal effect; % of control where 0% means no effect; nearly all actives have a fitted effect of over 55% in size
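Readout is total intensity of Hoechst-stained nuclei, excited at 405 nm and collected at 500-530 nm. Compound treatment lasted 48 hr at 37 C in 5% CO2 before staining.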
TDP1 cell CPT: qHTS for Inhibitors of human tyrosyl-DNA phosphodiesterase 1 (TDP1): qHTS in cells in presence of CPT; chicken DT40 Tdp1-/-;hTDP1 cells + 20 nM CPT, ATP luminescence, 48 h; Potency, µM (titrated, usually from 46.2 µM), for the others: at the top dose activity change, negative = growth inhibition, hits mostly inhibitors; actives 12% (n = 420,000); AID 686979, 2013; further: potency means the concentration at half of the fitted maximal effect; on the % scale 0 is the no-effect control and ±100 the full control effect; nearly all actives have a fitted effect of over 55% in size
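Cell growth measured by CellTiter-Glo luminescence after a minimum 48 h, 37 C compound exposure with 20 nM CPT in Tdp1-knockout DT40 cells stably expressing hTDP1, seeded 400/well; qHTS titration format.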
IL1B secr inh: qHTS for Inhibitors of Inflammasome Signaling: IL-1-beta AlphaLISA Primary Screen | AID 743279, 2014 | actives 4.7% (n = 360,000) | activity change, % at 57.5 µM | THP-1 LPS/ATP IL-1B secretion, AlphaLISA, 16 h; stronger effect = lower value; in the data active means activity change below about -50%; inconclusive means mostly about -30% to -49%; further: on the % scale 0 is the no-effect control and ±100 the full control effect
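Secreted IL-1B measured by AlphaLISA bead assay after 16 h compound exposure of THP-1 cells; compounds (final up to 57.5 uM) added 1 h before LPS (250 ng/mL) and ATP (1.25 mM) stimulation; lower signal means less secretion.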
MCF10A rerep: A quantitative high throughput screen for small molecules that induce DNA re-replication in MCF 10a normal breast cells. MCF 10A DNA re-replication, Hoechst nuclear intensity, 48 h. Potency, µM (series often up to 46.1 µM), for the others: at the highest dose activity, positive = re-replication, usual class: activators. actives 2.9% (n = 350,000). AID 624296, 2012; further: potency means the concentration at half of the fitted maximal effect; % of control where 0% means no effect; nearly all actives have a fitted effect of over 50% in size
DT40 TDP1 no CPT: qHTS for Inhibitors of human tyrosyl-DNA phosphodiesterase 1 (TDP1): qHTS in cells in absence of CPT. DT40 Tdp1-/- hTDP1 cells, no CPT, ATP luminescence, 48 h. Potency, µM (doses to about 46.2 µM), for inactives: at the highest dose activity change, negative = growth inhibition, hits mostly inhibitors. actives 15% (n = 420,000). AID 686978, 2013; further: potency means the concentration at half of the fitted maximal effect; on the % scale 0 is the no-effect control and ±100 the full control effect; nearly all actives have a fitted effect of over 55% in size
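Stably hTDP1-transfected Tdp1-null chicken DT40 cells were treated with library compounds minus camptothecin and grown for at least 48 hr at 37 °C, after which cellular ATP was quantified by luminescence.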
Active calls of the source: *; ? = inconclusive; / = no result shown; [ ] = another dose, or the depositor's remark. The list is not random: actives were taken first. Their share in the collection is about 19%. Unless noted, the call rests on the fitted dose curve; in most records, active means well fitted curve in the direction sought with a large enough effect; inconclusive means small, poorly fitted or top-dose-only effect, or another doubt; inactive means no such curve, though single readings can be large; an effect the other way counts as inactive or inconclusive.

SMILES	BCR signal inh	SW480 rerep	TDP1 cell CPT	IL1B secr inh	MCF10A rerep	DT40 TDP1 no CPT
CCOC(=O)C1CCCN(c2ncnc3c2cnn3-c2ccc(C)c(Cl)c2)C1 (stereo unspecified)	1.8%	/	?	/	/	-13.6%
O=[N+]([O-])c1ccc(N2CCN(c3ccccc3O)CC2)cc1	-5.0%	-3.8%	5.0%	-76.1*	-0.8%	-12.7%
O=c1c2ccccc2nc(CSc2nnnn2-c2ccccc2)n1-c1ccccc1Cl	5.7%	-3.7%	?	-3.0	?	?
O=C(NCc1ccon1)C1CCC(=O)N(CCc2cccc(F)c2)C1 (stereo unspecified)	-5.1%	9.9%	1.4%	6.2	23.1%	2.3%
COc1ccccc1N1CCN(c2nc(CNC(=O)c3ccc(C)c(C)c3)nc3ccccc23)CC1	/	/	0.4%	/	/	-29.1%
Cn1cccc1C(C#N)c1cccc(F)c1C#N (stereo unspecified)	-4.3%	0.9%	?	5.4	-7.4%	18.4µM*
O=C1c2ccccc2C(c2nnnn2Cc2ccccc2)N1CCc1c[nH]c2ccccc12 (stereo unspecified)	/	/	?	-4.3	/	?
C[C@H](CO)N1C[C@H](C)[C@@H](CN(C)S(=O)(=O)c2ccccc2)Oc2c(NC(=O)C3CC3)cccc2C1=O	/	6.2%[9.22 µM]	-0.7%	9.9	-6.2%	0.3%
CN(C)c1ccc(N/C=C/C(=O)c2ccccc2)cc1	?	?	11.2µM*	-10.7	?	11.2µM*
COc1cc(/C=C/C(=O)OC2CC3CCC2(C)C3(C)C)ccc1O (stereo unspecified)	?	15.0%	18.4µM*	11.4	?	16.4µM*
CN(C)CCCNc1ccc(-c2n[nH]c(=O)c3ccccc23)cc1[N+](=O)[O-]	?	-2.0%	10.3µM*	-13.0	-2.0%	23.1µM*
CN(Cc1ccccc1)S(=O)(=O)c1ccc(C(=O)Nc2nnc(C3CC3)o2)cc1	-0.1%	?	14.6µM*	20.2	2.4%	20.6µM*
CCS(=O)(=O)NC(C)C(c1cccs1)N1CCN(c2ccc(OC)cc2)CC1 (stereo unspecified)	-3.6%	-9.2%	20.6µM*	1.7	2.1%	23.1µM*
COc1ccc(OC)c(NC(=O)c2cc(C3CC3)nc3c2c(C)nn3-c2ccc(C)cc2)c1	/	/	25.9µM*	/	/	?
COc1cccc(CNC(=O)c2cc(C)nc3c2c(C)nn3-c2ccc(C)cc2)c1	/	/	?	/	/	16.4µM*
Clc1cccc(-c2nc(-c3ccc(-c4nn[nH]n4)cc3)no2)c1	?	-4.3%	/	/	-5.0%	/
CCN1C(=O)[C@H]2[C@H]3CN=C(SCc4ccc(Cl)cc4)N3[C@@](C)(C(=O)OC)[C@H]2C1=O	8.3%	7.6%[9.22 µM]	?	-15.1	-6.0%	?
CCSc1ccc2cc(OC)ccc2[n+]1CC	-2.9%	?	5.8µM*	0.0	1.5%	7.31µM*
CC(=O)N1CCOc2ccc(S(=O)(=O)NCCc3ccc(Cl)cc3)cc21	-3.1%	-7.4%	-4.5%	33.4	20.2%	16.9%
CCOC(CNC(=O)Cn1nc(C)c2ccccc21)OCC	-0.3%	-38.3%	12.4%	1.0	0.731µM*	-0.1%
O=C1C(c2ccccc2)CN1Cc1ccccc1 (stereo unspecified)	/	/	-25.2%	4.8	/	2.7%
CCN(CC)c1ccc(-n2nc3cc(C)c(NC(=O)c4ccccc4C)cc3n2)c(C)c1	/	/	16.4µM*	/	/	20.6µM*
Cc1csc(NC(=O)CSc2nnc(C)n2Cc2ccco2)n1	7.5%	-4.6%	-3.0%	-1.2	15.2%	0.3%
Cc1cccc(NS(=O)(=O)c2ccc(C(=O)NCCCN3CCCC3=O)cc2)c1C	-15.4%	1.1%	?	12.3	5.1%	?
COc1ccccc1Cc1c(-c2ccc(C)cc2)nc2ccc(Cl)cn12	/	/	?	-102.2*	/	0.461µM*
SMILES	BCR signal inh	SW480 rerep	TDP1 cell CPT	IL1B secr inh	MCF10A rerep	DT40 TDP1 no CPT
CC(=O)NC12CC3CC(C1)CC(C(=O)Nc1cccc(S(=O)(=O)N4CCCCCC4)c1)(C3)C2	/	-0.3%	?	-13.4	15.4%	?
CC(C)c1ccc(C2=CC(c3cccc(Cl)c3)n3c(nc4ccccc43)N2)cc1 (stereo unspecified)	?	/	?	/	/	16.4µM*
Clc1ccc(-c2nc3ccc(Br)cn3c2Cc2cccc(Cl)c2)cc1	/	/	?	10.8	/	?
c1ccc(COC(CN2CCCCCC2)CN2CCCCCC2)cc1	1.4%	180.9%	10.3µM*	-19.5	6.3%	20.6µM*
O=C(N/N=C/c1ccccc1[N+](=O)[O-])c1ccc(COc2ccccc2-c2ccccc2)cc1	?	-4.4%	11.6µM*	-4.4	-7.1%	11.6µM*
CCc1ccc(NC(=O)c2cc(S(=O)(=O)N3CCCC3)c[nH]2)cc1	-0.6%	21.2%	?	-5.8	10.8%	23.1µM*
COC(=O)c1ccc(NC(=S)NC2CCc3ccccc32)cc1 (stereo unspecified)	13.8%	?	3.5%	46.8	?	-0.5%
COc1ccc(C(NC(=O)C2CCN(CCOc3ccc(Cl)cc3Cl)CC2)c2ccccc2C)cn1 (stereo unspecified)	/	/	?	-1.4	/	?
CCN(CC)c1ccc(NC(=O)c2cccnc2)c(C)c1	-24.2%	?	?	38.7	15.4%	?
CN(C)c1ccc(/C=C/c2nc3ccccc3c(=O)[nH]2)cc1	?	16.3%	20.6µM*	-7.5	2.0%	10.3µM*
O=c1c(S(=O)(=O)c2ccccc2)cn(Cc2ccccc2)c2cc(N3CCOCC3)c(F)cc12	/	/	20.6µM*	/	/	?
COCCn1c(SCC(=O)Nc2cccc(C)c2C)nc2c(oc3ccccc32)c1=O	/	/	-13.0%	/	/	-13.2%
CCOC(=O)C1(CC2CCCCO2)CCN(Cc2nc(C(C)C)cs2)CC1 (stereo unspecified)	-12.1%	16.5%	16.4µM*	?	14.1%	?
N#Cc1ccsc1NC(=O)CN1CCN(c2ccc(O)cc2)CC1	-9.3%	-14.0%	?	0.0	?	10.3µM*

Screening results deposited in PubChem by National Center for Advancing Translational Sciences (NCATS).
